This note sets out measurements from PubChem BioAssay (NCI).

SMILES strings stand for the structures. About 83,000 compounds went through this panel and 20% of them were active in at least one assay; those are over-represented in the sample as a whole.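 Assay: single dose, 48 h. Readout: percent growth (0 = no net growth; negative = cell death). Active: <10.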 A number with no mark means an inactive call. The source made the active and inactive calls.

Some test systems named below: DU-145 prostate; K-562 leukemia; MALME-3M melanoma; MDA-MB-231 breast; RXF 393 renal; SF-268 CNS; SF-295 CNS; SF-539 CNS; UACC-257 melanoma; M14 melanoma; HCT-15 colon; HT29 colon; SNB-75 CNS; SNB-19 CNS; U251 CNS; PC-3 prostate; SK-MEL-5 melanoma; UACC-62 melanoma; LOX IMVI melanoma; SK-MEL-28 melanoma.
Holding throughout (assay): NCI-60 one-dose screen, 48 h (100 = growth as untreated, 0 = no growth, -100 = all killed)
Common to all, as to details: 10 µM unless noted

For `C=C(CNCCc1ccc(O)cc1)[C@@H]1CC[C@]2(CO)CC[C@]3(C)[C@H](CC[C@@H]4[C@@]5(C)CCC(NCCO)C(C)(C)[C@@H]5CC[C@]43C)[C@@H]12` (stereo not given in full), the growth is -31% (active) in the assay with DU-145 prostate; -49% (active) in the assay with K-562 leukemia; -90.6% (active) in the assay on MALME-3M melanoma; -77.6% (active) in the assay with MDA-MB-231 breast; -90.3% (active) in the assay with RXF 393 renal; -62.4% (active) in the assay with SF-268 CNS. For the same molecule, the growth with SF-295 CNS is -80.8% (active); with SF-539 CNS, -97.3% (active); with UACC-257 melanoma, -77.9% (active); in the assay on M14 melanoma, -89.3% (active); in the assay on HCT-15 colon, -80.9% (active); with HT29 colon, -44.1% (active). Further, the growth in the assay with SNB-75 CNS is -97.8% (active); in the assay with SNB-19 CNS, -73.2% (active); in the assay with U251 CNS, -83.7% (active); with PC-3 prostate, -20.1% (active); in the assay on SK-MEL-5 melanoma, -94.2% (active); in the assay on UACC-62 melanoma, -80.8% (active). Also, the growth in the assay with LOX IMVI melanoma is -84.1% (active); with SK-MEL-28 melanoma it was -92.4% (active).

For the molecule `COc1cc(N2C(=O)[C@H](O)C2c2ccc(SC)cc2)cc(OC)c1OC` (stereo not given in full), the growth with DU-145 prostate was 3.72% (active); in the assay with K-562 leukemia it was 5.68% (active); in the assay with MALME-3M melanoma it was 71.7%; in the assay with MDA-MB-231 breast it was 30.3%; with RXF 393 renal it was 15.3%; with SF-268 CNS it was 28.1%. Moreover, the growth is 10.1% with SF-295 CNS; 16.3% in the assay with SF-539 CNS; 42.1% in the assay on UACC-257 melanoma; 6.4% (active) in the assay with M14 melanoma; 12.8% in the assay on HCT-15 colon; -14.5% (active) with HT29 colon. In addition, the growth with SNB-75 CNS is 83.8%; in the assay on SNB-19 CNS, 35.9%; in the assay with U251 CNS it was 14.4%; with PC-3 prostate, 22.4%; with SK-MEL-5 melanoma, -13.8% (active); in the assay on UACC-62 melanoma, 33.8%. For the same molecule, the values for the growth with LOX IMVI melanoma and in the assay with SK-MEL-28 melanoma were 25.5% and 67.1%, respectively.

With `CN[C@]12CC3(C=CC(=O)C=C3)O[C@@]1(Cc1ccc(OC)cc1)N(C)C(=O)N2`, the growth is 85.2% in the assay on DU-145 prostate; 7.19% (active) with K-562 leukemia; 11.2% with MALME-3M melanoma; 76.9% with MDA-MB-231 breast; 43.7% in the assay on RXF 393 renal; 66.4% with SF-268 CNS. In addition, the growth in the assay with SF-295 CNS was 103%; in the assay with SF-539 CNS, 12.2%; with UACC-257 melanoma, 41%; with M14 melanoma it was 9.52% (active); in the assay on HCT-15 colon, 4.25% (active); with HT29 colon, 7.83% (active). Moreover, the growth was 37.8% with SNB-75 CNS; 64.4% in the assay with SNB-19 CNS; 10.9% in the assay on U251 CNS; 27.6% in the assay with PC-3 prostate; 43% in the assay on SK-MEL-5 melanoma; -43% (active) in the assay on UACC-62 melanoma. In addition, the growth in the assay on LOX IMVI melanoma was -50% (active); in the assay on SK-MEL-28 melanoma, 18.1%.

For the molecule `Cc1oc(-c2ccc(Cl)cc2)nc1/C=C/C(=O)c1ccccc1`, the growth in the assay with DU-145 prostate is 109%; with K-562 leukemia, 99.1%; in the assay on MALME-3M melanoma, 97.6%; in the assay on MDA-MB-231 breast it was 101%; in the assay on RXF 393 renal, 106%; in the assay with SF-268 CNS it was 97.1%. The growth was 99.9% in the assay with SF-295 CNS; 99.5% with SF-539 CNS; 106% in the assay with UACC-257 melanoma; 104% in the assay on M14 melanoma; 97.5% with HCT-15 colon; 107% with HT29 colon. The growth is 93.2% with SNB-75 CNS; 97.6% with SNB-19 CNS; 97.5% with U251 CNS; 93.6% in the assay on PC-3 prostate; 99% with SK-MEL-5 melanoma; 87.5% with UACC-62 melanoma. Further, the growth was 99.6% with LOX IMVI melanoma and 105% in the assay on SK-MEL-28 melanoma.

With `Cn1cc(-c2csc(-c3ccc(Cl)cc3)n2)c2cccnc21`, the growth in the assay with DU-145 prostate was -70.5% [100 µM] (active); with K-562 leukemia, 3.35% [100 µM] (active); in the assay on MALME-3M melanoma, -9.47% [100 µM] (active); with MDA-MB-231 breast, -46.5% [100 µM] (active); with RXF 393 renal it was -7.46% [100 µM] (active); with SF-268 CNS, -33.6% [100 µM] (active). The growth with SF-295 CNS is -20.3% [100 µM] (active); with SF-539 CNS, -63.8% [100 µM] (active); in the assay on UACC-257 melanoma it was -35.6% [100 µM] (active); in the assay on M14 melanoma it was -62.3% [100 µM] (active); in the assay on HCT-15 colon, -31.9% [100 µM] (active); with HT29 colon, -70.3% [100 µM] (active). Moreover, the growth is -82.5% [100 µM] (active) with SNB-75 CNS; -41.8% [100 µM] (active) with SNB-19 CNS; 4.92% [100 µM] (active) with U251 CNS; -16.7% [100 µM] (active) in the assay with PC-3 prostate; -86.9% [100 µM] (active) in the assay with SK-MEL-5 melanoma; -38.5% [100 µM] (active) in the assay with UACC-62 melanoma. Moreover, the growth in the assay with LOX IMVI melanoma was 1.66% [100 µM] (active); in the assay on SK-MEL-28 melanoma, -63.9% [100 µM] (active).

For `COc1ccc2nc(NC(=O)CSc3nnc4n3S(=O)(=O)c3ccccc3N4C)sc2c1`, the growth in the assay with DU-145 prostate is 115%; in the assay on K-562 leukemia it was 91.2%; in the assay with MALME-3M melanoma it was 120%; in the assay on MDA-MB-231 breast it was 94.5%; with RXF 393 renal, -29.4% (active); with SF-268 CNS it was 95.8%. For the same molecule, the growth in the assay with SF-295 CNS was 127%; with SF-539 CNS it was 106%; with UACC-257 melanoma, 82.4%; with M14 melanoma, 101%; in the assay with HCT-15 colon it was 101%; in the assay with HT29 colon, 114%. Besides, the growth with SNB-75 CNS is 93.5%; in the assay on SNB-19 CNS, 112%; in the assay on U251 CNS, 102%; in the assay with PC-3 prostate, 94.7%; with SK-MEL-5 melanoma it was 95.1%; in the assay on UACC-62 melanoma, 87.3%. Also, the growth in the assay with LOX IMVI melanoma is 92%; in the assay on SK-MEL-28 melanoma, 117%.

Turning to `Cc1ccc2c3c(c(=O)[nH]c2c1)C1(C(C#N)=C(N)O3)c2cc(Br)ccc2-c2ccc(Br)cc21`, the growth in the assay with DU-145 prostate was -7.81% (active); in the assay on K-562 leukemia, 18.8%; in the assay with MALME-3M melanoma it was -47.9% (active); with MDA-MB-231 breast, -33.9% (active); in the assay with RXF 393 renal it was -63.6% (active); with SF-268 CNS, -26.9% (active). For the same molecule, the growth in the assay on SF-295 CNS is -68.7% (active); in the assay with SF-539 CNS, -51% (active); in the assay with UACC-257 melanoma, 71.2%; with M14 melanoma, 50.6%; with HCT-15 colon, 11.4%; with HT29 colon it was -14.7% (active). Moreover, the growth in the assay with SNB-75 CNS was -26.8% (active); in the assay with SNB-19 CNS it was -30% (active); in the assay with U251 CNS, -66.4% (active); in the assay on PC-3 prostate it was -30.2% (active); with SK-MEL-5 melanoma, 61.4%; in the assay with UACC-62 melanoma, 40.1%. Also, the growth with LOX IMVI melanoma was 2.99% (active); in the assay on SK-MEL-28 melanoma, 48.7%.

For `Cn1c(=O)c2[nH]c(N/N=C/c3ccccc3Br)nc2n(C)c1=O`, the growth is 104% in the assay with DU-145 prostate; 87.9% in the assay on K-562 leukemia; 107% in the assay on MALME-3M melanoma; 97.8% with MDA-MB-231 breast; 121% in the assay on RXF 393 renal; 104% with SF-268 CNS. Also, the growth in the assay on SF-295 CNS was 92.2%; in the assay with SF-539 CNS it was 113%; in the assay on UACC-257 melanoma, 117%; in the assay with M14 melanoma it was 99.9%; in the assay on HCT-15 colon, 100%; in the assay with HT29 colon, 106%. Also, the growth in the assay with SNB-75 CNS was 97.6%; in the assay with SNB-19 CNS, 109%; in the assay on U251 CNS, 111%; with PC-3 prostate it was 98.4%; in the assay on SK-MEL-5 melanoma, 103%; in the assay with UACC-62 melanoma, 96.6%. Besides, the growth in the assay with LOX IMVI melanoma is 104%; in the assay on SK-MEL-28 melanoma it was 107%.
